DUX4 txn inh: inhibitors of DUX4-driven ZSCAN4 reporter expression, primary screen, 293T cells, Gaussia and Italica luciferase; 293T-iDUX4 ZSCAN4-Gaussia luciferase reporter, 24 h; active compounds read low; activity change, negative = inhibition, % (test concentration not listed); 37,000 tested, 0.8% active;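 active = mean inhibition of at least 10% in the main channel, exceeding the control channel by a set limit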;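 note: 0% = median of neutral control wells and -100% = median of positive control wells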
An asterisk follows results filed as active; ! = a repeat was not active. This is one part of a sample in which hits are shown more often than they occur.

SMILES | DUX4 txn inh
COCC(=O)N1CCC2(CC1)CN(Cc1cccc(Cl)c1)[C@H](CO)c1[nH]c3cc(OC)ccc3c12 | 2
O=C(NC1CCC1)[C@@H]1[C@@H](CO)[C@@H]2Cn3c(ccc(-c4ccccc4F)c3=O)[C@@H]2N1Cc1cocn1 | 5
O=C1N[C@H](Cc2ccccc2)COCc2cnnn2CC[C@H]1Cc1cccc(F)c1 | 3
CO[C@H]1CN(C)C(=O)c2ccc(NS(=O)(=O)c3ccccc3C)cc2OC[C@@H](C)N(C)C[C@@H]1C | 2
Cc1cccc(-c2ccc([C@H]3[C@@H](CO)N4CCCCN(CCC(F)(F)F)C[C@H]34)cc2)c1 | -39*
c1cncc(-c2ccc(C3[C@@H]4CN(Cc5nccs5)C[C@H]3N4)cc2)c1 (some centres undefined) | -35*!
CC(C)N(C[C@@H]1[C@H](c2ccccc2)[C@@H](CO)N1S(C)(=O)=O)C(=O)CN(C)C | 6
O=C(c1ccncc1)N1C[C@H]2[C@@H](c3ccccc31)[C@H](CO)N2C(=O)CN1CCOCC1 | -5
O=C(c1ccc(F)cc1)N1CC[C@@H]2[C@H](CO)Nc3ccc(C#Cc4ccc(F)cc4)cc3[C@@H]21 | -20*
C[C@H](NC(=O)N(C)C[C@H]1OCc2ccccc2-c2ccccc2C(=O)N([C@@H](C)CO)C[C@H]1C)c1ccccc1 | 17
O=C(Nc1cccc(F)c1)N1CCCCN2[C@H](CO)[C@H](c3ccc(-c4ccncc4)cc3)[C@@H]2C1 | 1
O=C(C1CCOCC1)N1C[C@@H]2[C@H](c3ccccc31)[C@H](CO)N2Cc1ccc(Cl)cc1 | -2
CO[C@H]1CN(C)C(=O)c2ccc(NC(=O)Nc3cc(F)ccc3F)cc2OC[C@@H](C)N(C)C[C@H]1C | 7
COc1ccc(CNC(=O)N(C)C[C@@H]2OCc3ccccc3-c3ccccc3C(=O)N([C@H](C)CO)C[C@H]2C)cc1 | 11
CCCC(=O)N1CC2(C1)CN(C(=O)C1CCCCC1)[C@@H](CO)c1[nH]c3cc(OC)ccc3c12 | 5
CCCNC(=O)N1C[C@@H]2N[C@H](C1)C2c1ccc(-c2cccc(F)c2)cc1 (some centres undefined) | -43*!
O=C(Cc1ccccn1)N1CC2(C1)[C@H](c1ccccc1)[C@H](CO)N2C(=O)c1cccnc1 | 3
COc1ccccc1-c1ccc(C2[C@H]3CNC[C@@H]2N3Cc2ccc(F)cc2)cc1 (some centres undefined) | 17
CN1[C@H](CO)[C@@H]2c3ccccc3N(C(=O)C3CCOCC3)C[C@@H]21 | -3
CNC[C@H]1Oc2ncc(/C=C/c3ccccc3)cc2C(=O)N([C@@H](C)CO)C[C@H]1C | 0
OC[C@H]1[C@H](c2ccc(-c3cccc(F)c3)cc2)[C@@H]2CN(CCC(F)(F)F)CCCCN12 | -47*
c1cc(-c2ccc(C3[C@@H]4CN(Cc5nccs5)C[C@H]3N4)cc2)ccn1 (some centres undefined) | -1
CCCNC(=O)N1CC2(C1)CN(Cc1ccccc1)[C@H](CO)c1[nH]c3cc(OC)ccc3c12 | -8
O=C(NC1CCCC1)N1CC2(C1)[C@H](c1ccccc1)[C@H](CO)N2CC1CC1 | -3
OC[C@@H]1Nc2ccc(-c3cccc(F)c3)cc2[C@@H]2[C@H]1CCN2Cc1ccncc1 | 1
SMILES | DUX4 txn inh
COc1ccc2c3c([nH]c2c1)[C@H](CO)NCC31CCN(C(=O)Cc2ccccc2)CC1 | 1
CN(C)C(=O)c1ccc(-c2ccc(C3[C@@H]4CN(Cc5cncnc5)C[C@H]3N4)cc2)cc1 (some centres undefined) | 17
CCC(=O)N1CC2(C1)CN(C(=O)c1ccccn1)[C@@H](CO)c1c2c2ccc(OC)cc2n1C | 14
C[C@@H](O)C#Cc1ccc([C@H]2[C@@H](CO)N3CCCCN(C(=O)c4ccc5c(c4)OCO5)C[C@@H]23)cc1 | 22
N#Cc1cccc(-c2ccc(C3[C@@H]4CN(C(=O)C5CCOCC5)C[C@H]3N4)cc2)c1 (some centres undefined) | 1
C[C@H]1CN([C@@H](C)CO)C(=O)c2cc(-c3cccc(C#N)c3)cnc2O[C@@H]1CN(C)Cc1ccc(F)cc1 | 4
Cc1ccccc1-c1ccc([C@@H]2[C@@H](CO)N3CCCCN(C(=O)Nc4cccc(F)c4)C[C@@H]23)cc1 | -27*
CO[C@H]1CC[C@@H]2CCOc3ccc(C#N)cc3C(=O)N(C)C[C@@H](C)C(=O)N(C)C[C@H]1O2 | 1
COc1ccccc1C#Cc1ccc([C@H]2[C@H](CO)N3CCCCN(CCC(F)(F)F)C[C@@H]23)cc1 | -61*
CO[C@@H]1CC[C@H]2CCOc3ccc(C#N)cc3C(=O)N(C)C[C@H](C)C(=O)N(C)C[C@H]1O2 | 2
CN(C)CC(=O)Nc1ccc2c(c1)C(=O)N(C)[C@H]1CC[C@H](CC(=O)Nc3cccc(Cl)c3)O[C@@H]1CO2 | -2
COc1ccc2c3c(n(C)c2c1)[C@H](CO)NCC31CCN(C(=O)c2ccccc2)CC1 | -3
CS(=O)(=O)N1CCCCN2[C@H](CO)[C@H](c3ccc(-c4cccc(C#N)c4)cc3)[C@@H]2C1 | 14
C/C=C/c1ccccc1[C@H]1[C@@H](C#N)N(C(=O)c2cccnc2)[C@@H]1CO | 9
COc1ccc(C[C@@H]2CCc3cnnn3COC[C@H](CC(C)C)NC2=O)cc1 | 1
N#Cc1cccc(-c2ccc(C3[C@H]4CNC[C@@H]3N4Cc3cccc(-c4ccncc4)c3)cc2)c1 (some centres undefined) | -5
OC[C@@H]1[C@@H](c2ccc(C#Cc3cccnc3)cc2)[C@H]2CN(Cc3ccccc3F)CCCCN12 | -45*
Cc1cccc(S(=O)(=O)N2C[C@H]3[C@@H](c4ccccc42)[C@H](CO)N3C(=O)C2CC2)c1 | 1
COCC#Cc1ccc([C@@H]2[C@H]3CN(S(=O)(=O)c4ccc(OC)cc4)CCCCN3[C@H]2CO)cc1 | 0
CN(C)C(=O)c1cccc(-c2ccc(C3[C@@H]4CN(Cc5cocn5)C[C@H]3N4)cc2)c1 (some centres undefined) | 10
CN(C)C(=O)c1ccc(-c2ccc([C@@H]3[C@H](CO)N4CCCCN(CCC(F)(F)F)C[C@@H]34)cc2)cc1 | 3
COc1ccc2c3c(n(C)c2c1)[C@H](CO)N(CC1CCOCC1)CC31CN(C(C)=O)C1 | 23
COc1ccccc1CN1C[C@@H]2N[C@H](C1)C2c1ccc(-c2ccccc2)cc1 (some centres undefined) | -46*
COc1ccc(-c2ccc3c(c2)[C@H]2[C@H](CCN2Cc2ccncc2)[C@@H](CO)N3)cc1 | 7
COCC(=O)N1CC2(CCN(Cc3ccccc3Cl)CC2)c2c([nH]c3cc(OC)ccc23)[C@H]1CO | -5
SMILES | DUX4 txn inh
COCCNC(=O)C[C@H]1CC[C@@H]2[C@@H](COc3ccc(NS(=O)(=O)c4ccc(Cl)cc4)cc3C(=O)N2C)O1 | -2
N#Cc1cccc(-c2ccc(C3[C@@H]4CN(S(=O)(=O)Cc5ccccc5)C[C@H]3N4)cc2)c1 (some centres undefined) | -41*
C/C=C/c1ccc([C@@H]2[C@@H](CO)N3CCCCN(S(=O)(=O)c4ccc(F)cc4)C[C@H]23)cc1 | -8
CO[C@H](CN(C)Cc1ccc2c(c1)OCO2)[C@@H](C)CN(C(=O)Nc1ccc(F)cc1)[C@H](C)CO | -2
COc1ccc(S(=O)(=O)N2CCCCN3[C@H](CO)[C@@H](c4ccc(C5=CCCC5)cc4)[C@@H]3C2)cc1 | 1
C[C@@H]1CN([C@H](C)CO)C(=O)c2cc(-c3ccncc3)cnc2O[C@@H]1CN(C)S(=O)(=O)c1ccccc1 | 6
C[C@H](NC(=O)C[C@H]1CC[C@@H]2[C@H](COc3ccc(NS(=O)(=O)c4ccc(Cl)cc4)cc3C(=O)N2C)O1)c1ccccc1 | -3
